# This is a sample that favours compounds with a hit; in the whole collection about 3.4% have one here.
# PLK1 PBD inh: qHTS for Inhibitors of PLK1-PDB (polo-like kinase 1 - polo-box domain): Primary Screen; Plk1 PBD binding of FITC phosphopeptide, fluorescence polarization; Potency, µM, without a hit: max response, negative = inhibition, usual class: inhibitors; AID 720504, 2013; 360,000 compounds, 2.8% hits; note: series mostly up to about 57 µM; % is set by controls: 0 for no effect and ±100 for the full control effect; nearly all actives have a fitted effect of over 65% in size
# VDR inhibitor: Inhibitors of the vitamin D receptor (VDR): qHTS | Vitamin D3 receptor (Homo sapiens), P11473 | VDR-SRC2-3 peptide fluorescence polarization, 2 h | Potency, µM, without a hit: max response, negative = inhibition, hits mostly inhibitors | 400,000 compounds, 0.93% hits; note: % is set by controls: 0 for no effect and ±100 for the full control effect
# Target sequence (P11473 whole entry, looked up): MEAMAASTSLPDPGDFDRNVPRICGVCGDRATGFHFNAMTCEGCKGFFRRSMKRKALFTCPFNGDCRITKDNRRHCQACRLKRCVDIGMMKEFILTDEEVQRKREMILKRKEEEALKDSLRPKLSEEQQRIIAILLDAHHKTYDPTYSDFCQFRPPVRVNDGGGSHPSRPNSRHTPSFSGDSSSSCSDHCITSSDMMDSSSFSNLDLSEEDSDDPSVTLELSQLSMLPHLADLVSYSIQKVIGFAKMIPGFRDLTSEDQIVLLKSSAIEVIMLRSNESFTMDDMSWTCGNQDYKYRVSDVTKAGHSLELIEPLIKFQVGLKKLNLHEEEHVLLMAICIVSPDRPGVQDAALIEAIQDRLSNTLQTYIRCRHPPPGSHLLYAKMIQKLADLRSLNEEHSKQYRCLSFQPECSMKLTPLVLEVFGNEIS
#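 Compounds are added to VDR with labelled SRC2-3 coactivator peptide and held 2 h at room temperature. Inhibition of the VDR–peptide interaction is then read as a change in fluorescence polarization.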
# GLS inh: qHTS for Inhibitors of Glutaminase (GLS) | GLS enzymatic activity, qHTS titration | Potency, µM (doses to about 45.5 µM), inactives show top-dose activity change, negative = inhibition, hits mostly inhibitors | 410,000 compounds, 0.21% hits | AID 624170, 2012; note: % is set by controls: 0 for no effect and ±100 for the full control effect
#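 hKGA; 45 mM KH2PO4 pH 8.2 + 0.02% Tween-20; cpd via pin tool; 1 mM Gln soln; GluOx/HRP/Amplex Red; RT 30 min; fluor. t0 & final.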
# PKM2 activator: qHTS Assay for Activators of Human Muscle isoform 2 Pyruvate Kinase. purified PKM2, Kinase-Glo ATP luminescence, activation; response scale: 0% is enzyme alone, no compound. Potency, µM (doses to about 57.5 µM), inactives show top-dose activation, hits mostly activators. 260,000 compounds, 0.34% hits. AID 1631, 2009; note: % is set by controls: 0 for no effect and ±100 for the full control effect; nearly all actives have a fitted effect of over 55% in size
#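 Purified hPK-M2 (>95% pure) converted ADP (0.1 mM final) to ATP with 0.5 mM PEP in 50 mM imidazole pH7.2, KCl, MgCl2, Tween 20, BSA; 1 h at room temperature. ATP detected by Kinase-Glo luminescence.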
# KAT2A inh: qHTS Assay for Inhibitors of GCN5L2; 390,000 compounds, 0.21% hits; GCN5L2 HAT assay, ThioGlo1 CoA-SH fluorescence; AID 504327, 2011; Potency, µM (highest dose often 58.9 µM), for the others: at the top dose activity change, negative = inhibition, most hits filed as inhibitors; note: % is set by controls: 0 for no effect and ±100 for the full control effect
#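 Fluorescence readout, Ex340nm/Em540nm: ThioGlo1 (50uM final) reacts with free CoA thiol released as 20nM GCN5L2 acetylates H3(1-25) peptide (75uM) using acetyl-CoA (70uM). Compound and enzyme sat 15 min beforehand; 20 min room-temperature reaction.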
# Mito fusion yeast: qHTS Assay for Small Molecule Inhibitors of Mitochondrial Division or Activators of Mitochondrial Fusion; Potency, µM (titrated, usually from 46.1 µM), without a hit: top-dose growth rescue (activation), actives largely listed as activators; S. cerevisiae fusion-defective mutant growth rescue, CellTiterGlo 48 h; 320,000 compounds, 0.23% hits; note: % of control where 0% means no effect; nearly all actives have a fitted effect of over 45% in size
#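 Growth-rescue viability read-out: after 48 h at the non-permissive 37C in glycerol/ethanol YPEG, yeast mitochondrial fusion mutants are measured by CellTiterGlo luminescence; compounds (23 nl pinned per well) restoring growth score as division inhibitors or fusion activators.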
# Active calls of the source: *; u = inconclusive; x = not tested or not shown; ! = not confirmed by another sample. Calls come from the whole dose curve; as a rule, active = well fitted curve in the direction sought with a large enough effect; inconclusive = small, poorly fitted or top-dose-only effect, or another doubt; inactive = no such curve, though single readings can be large; an effect the other way counts as inactive or inconclusive. Potency is the fitted concentration of half-maximal effect.
SMILES,PLK1 PBD inh,VDR inhibitor,GLS inh,PKM2 activator,KAT2A inh,Mito fusion yeast
NCCNc1cccc2ccccc12,x,50.1µM*,20.2%,x,-27.9%,x
O=C1C(Cl)=C(N2CCOCC2)C(=O)N1c1cccc(Cl)c1,-27.1%,25.1µM*,-3.8%,14.1µM*,-2.7%,-5.1%
COc1ccc(N/N=C(C)/C(=N/O)C(=O)Nc2ccccc2)cc1,-24.3%,8.3%,25.8%,x,-25.7%,-15.1%
N#Cc1cc([N+](=O)[O-])c2sc(C(N)=O)[n+]([O-])c2c1,x,5.3%,x,x,-0.2%,9.0%
COc1cccc(C(=O)Nc2ccc(S(=O)(=O)Nc3cc(C)nc(C)n3)cc2)c1,7.4%,-2.1%,2.7%,-8.0%,-1.7%,-2.4%
CCNC(=O)C1(C)CCN(C(=O)c2ccc3c(c2)OCO3)C1 (stereo unspecified),5.6%,x,-1.1%,x,x,x
O=C(COC(=O)Cn1nnc2ccccc21)Nc1ccccc1Br,29.9µM*,u,-11.8%,-9.3%,-2.1%,-5.9%
COc1ccc(N2CCN(c3cncc(C)n3)CC2)cc1,-1.9%,x,59.8%,x,x,x
CC(=O)N1CCc2ccc(S(=O)(=O)Nc3ccccc3Cl)cc21,-18.1%,-3.1%,3.9%,12.6µM*,13.4%,-0.2%
CC(C)N1C(=O)/C(=C\c2nc3ccccc3c(=O)n2-c2ccccc2)c2ccccc21,-7.1%,70.8µM*,-0.8%,11.3%,-9.5%,26.1%
C=CCn1c(COc2ccccc2)nnc1SC(C)C(=O)N/N=C/c1cc(Cl)ccc1O (stereo unspecified),26.7µM*,-24.2%,18.1%,-1.2%,-8.8%,3.7%
CCOC(=O)c1c(-c2ccccc2)csc1NC(=O)c1cc(-c2cccc(Cl)c2)on1,x,u,2.5%,x,-13.7%,x
Cc1nn(CCCC(=O)O)c(C)c1[N+](=O)[O-],6.7%,-3.7%,-0.6%,-12.5%,-5.1%,3.6%
COc1ccccc1CNC(=O)c1cc(-c2ccccc2C)n(CC2CC(c3cccc([N+](=O)[O-])c3)=NO2)n1 (stereo unspecified),-13.5%,-7.2%,2.4%,x,-6.3%,24.1%
COc1cccc2sc(NN)nc12,-15.8%,u,14.1µM*,-19.7%,-6.3%,9.1%
COc1cccc([C@@H]2Oc3ccc(OC)cc3C[C@H]2OC(=O)Nc2ccc(OC(F)F)cc2)c1,x,-1.1%,x,x,x,x
O=C(CNC(=O)c1ccccc1)Oc1cccc(Cl)c1,7.52µM*,13.3%,4.2%,x,x,x
CCOc1cc(/C=C2\COc3ccccc3C2=O)ccc1OCC(=O)N(C)C,-10.3%,50.1µM*,1.5%,2.1%,-10.2%,-42.8%
Nc1nnc(SC2CCCC2)s1,26.7µM*,u,13.6%,-0.7%,-0.3%,-11.0%
CCCC(c1nnnn1CCOC)N1CCN(c2nc3ccccc3s2)CC1 (stereo unspecified),5.32µM*,u,u,27.5%,-4.0%,4.5%
O=C(O)CNC(=O)CCn1nnc2ccccc2c1=O,29.9µM*,u,54.7%,1.0%,1.6%,-1.1%
CC(=O)OCCCNc1cc(SCc2ccco2)c2nonc2c1[N+](=O)[O-],u,79.4µM*,6.5%,u,35.3%,16.7%
O=[N+]([O-])c1cc(C(F)(F)F)ccc1Sc1ccc2ccccc2n1,29.9µM*,-25.5%,2.2%,0.5%,4.2%,-7.6%
COc1ccc(C2=CC3=C(Br)C(=O)C(C)(OC(=O)CCc4ccccc4)C(=O)C3=CO2)cc1 (stereo unspecified),x,-0.6%,x,x,x,x
O=C(NCc1cccnc1)/C(=C/c1ccc(-c2cccc(C(F)(F)F)c2)o1)NC(=O)c1ccccc1,-11.5%,-7.3%,5.8%,2.1%,u,-2.0%
SMILES,PLK1 PBD inh,VDR inhibitor,GLS inh,PKM2 activator,KAT2A inh,Mito fusion yeast
COc1ccccc1-c1nc(SCC(=O)Nc2ccc(C)c(C)c2)n[nH]1,x,-20.3%,-12.4%,x,0.7%,x
CC1=C(C(=O)OC(C)C)C(c2ccc(Cl)cc2)n2c(sc(=Cc3ccc(OCC(=O)O)cc3)c2=O)=N1 (stereo unspecified),-19.6%,x,7.08µM*,x,x,x
CC(C)C(C)(C#N)NC(=O)CSc1nnc(-c2ccncc2)n1Cc1ccccc1 (stereo unspecified),21.2µM*,u,25.0%,0.4%,-8.3%,4.5%
CC(=O)N1N=C(c2ccco2)CC1c1cc2cc(C)ccc2nc1Cl (stereo unspecified),-3.3%,-7.5%,5.62µM*,0.7%,-4.9%,-2.6%
Cc1cc(-n2c(C)cc(C(=O)CSc3ccccn3)c2C)no1,16.8µM*,-14.7%,-2.0%,x,2.1%,x
O=C1NN(c2cccc(Br)c2)C(=O)/C1=C/c1ccc(-c2cc([N+](=O)[O-])ccc2O)o1,18.9µM*,-16.0%,-14.2%,-6.1%,-5.9%,2.8%
COc1ccc(CC(=O)OCC(=O)NC2CCCCC2)cc1OC,-3.5%,-3.9%,1.9%,x,-0.7%,x
Cc1nc2ccccn2c1-c1ccnc(=S)[nH]1,26.7µM*,u,u,12.9%,u,8.0%
CC(C(=O)NC(=O)NC1CCCCC1)N1CCN(c2ccc(O)cc2)CC1 (stereo unspecified),-10.6%,-3.5%,-1.1%,x,-0.9%,17.4%
Cc1cccc(C(=O)NC2C(=O)NNC2c2ccc(Cl)cc2)c1 (stereo unspecified),-26.7%,u,7.94µM*,2.4%,-2.6%,1.9%
Cc1nc(NCC2CCCO2)[nH]c(=O)c1CCC(C)C (stereo unspecified),-9.8%,-7.1%,-1.3%,1.7%,1.6%,1.7%
N#Cc1c(-c2ccccc2Cl)cc(-c2ccccc2)[nH]c1=S,x,x,x,0.7%,-3.2%,4.3%
COC(=O)C(=C/C(C)=C/c1cccs1)C(=O)OC,18.9µM*,-13.5%,4.3%,-19.0%,7.8%,-13.5%
COc1ccc(C2OC3C(CO)OC(n4cnc5c(=O)[nH]c(N)nc54)C3O2)cc1 (stereo unspecified),x,13.0%,x,x,1.8%,x
COc1cccc(-c2cncnc2N(C)Cc2ccco2)c1,x,u,x,x,-26.5%,x
Cc1cc(N2CCCCC2)nc(N2CCCCC2)n1,-4.3%,-14.1%,-6.0%,2.0%,-10.4%,-0.6%
CC(=O)Oc1ccc2nonc2c1OC(C)=O,x,1.41µM*,x,x,x,x
COc1ccc(-c2nc3ccccc3c(=O)n2CC(C)C)cc1,3.3%,-6.3%,-6.5%,x,u,5.1%
CCOc1ccccc1-c1nc(Cn2c(=O)cc(C)c3c(C)nn(-c4ccccc4)c32)c(C)o1,x,6.8%,4.3%,x,-8.7%,x
